High-throughput results deposited in PubChem by National Center for Advancing Translational Sciences (NCATS).
The list is not random: actives were taken first. Their share in the collection is about 0.92%.
APEX1 inh: inhibitors of human APE1 endonuclease | P27695 | recombinant APE1, TAMRA/BHQ-2 abasic DNA cleavage fluorescence | Potency, µM (titrated, usually from 65.8 µM), for inactives: at the top dose activity change, negative = inhibition, hits mostly inhibitors | hit rate 0.35% among 350,000 | AID 2517;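 also: plate controls were vehicle for no effect and reference inhibitor for full effect; nearly all actives have a fitted effect of over 55% in size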
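Activity was derived from the fluorescence gain between first and third kinetic reads (60 s intervals, ex 525/em 598 nm) after 50 nM THF-abasic TAMRA/BHQ-2 duplex was added to 0.75 nM APE1 preincubated 15 min with compound.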
RECQ1 inh-1: blocks DNA unwinding by human RECQ1. P46063. RECQ1 DNA unwinding, red fluorescence kinetic read. Potency, µM (series often up to 57.3 µM), inactives show top-dose activity, negative = inhibition, actives largely listed as inhibitors. hit rate 0.54% among 240,000. AID 2549;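 also: plate controls were vehicle for no effect and no enzyme for full effect; nearly all actives have a fitted effect of over 30% in size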
Target sequence (P46063 whole entry, looked up): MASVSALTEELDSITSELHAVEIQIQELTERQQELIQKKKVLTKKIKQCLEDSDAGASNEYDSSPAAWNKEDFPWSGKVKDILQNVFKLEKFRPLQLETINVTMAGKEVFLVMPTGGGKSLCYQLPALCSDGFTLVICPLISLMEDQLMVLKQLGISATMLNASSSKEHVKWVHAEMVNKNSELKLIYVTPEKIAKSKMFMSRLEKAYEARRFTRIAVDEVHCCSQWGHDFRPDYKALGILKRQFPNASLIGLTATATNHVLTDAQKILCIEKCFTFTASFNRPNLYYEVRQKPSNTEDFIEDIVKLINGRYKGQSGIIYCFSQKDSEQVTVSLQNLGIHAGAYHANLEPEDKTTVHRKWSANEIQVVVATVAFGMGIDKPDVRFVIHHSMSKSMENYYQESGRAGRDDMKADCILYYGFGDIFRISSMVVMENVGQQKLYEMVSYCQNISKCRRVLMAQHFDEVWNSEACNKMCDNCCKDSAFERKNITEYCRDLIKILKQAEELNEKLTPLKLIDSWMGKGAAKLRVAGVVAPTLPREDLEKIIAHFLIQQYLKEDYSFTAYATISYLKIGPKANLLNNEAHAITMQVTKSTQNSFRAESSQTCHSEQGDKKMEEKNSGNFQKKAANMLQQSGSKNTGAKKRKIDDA
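RECQ1T1 50 nM; forked duplex (20 bp + 30-nt ss tails) 200 nM, ATP 2 mM final; pH 8.0, 2 mM MgCl2, 2.5 ug/ml poly(dI-dC); 15 min compound preincubation; discontinuous kinetic read over 2 h at RT.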
FEN1 inhibitor: human FEN1 inhibition; P39748; Recombinant FEN1 flap cleavage, fluorescence, 15 min; Potency, µM (highest dose often 114 µM), inactives show at the highest dose activity change, negative = inhibition, usual class: inhibitors; hit rate 0.35% among 390,000; AID 588795; also: nearly all actives have a fitted effect of over 65% in size
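In this screen, 50 nM flap DNA substrate was added to 10 nM FEN1 pretreated with compound for 15 min at room temperature; cleavage was followed with reads at 0 and 15 min, and Hill fitting gave concentration–response parameters.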
BLM helicase inh: inhibitors of human Bloom syndrome helicase BLM | Potency, µM (series often up to 56.1 µM), for the others: at the highest dose activity change, negative = inhibition, hits mostly inhibitors | AID 2528 | hit rate 0.2% among 350,000 | recombinant BLM DNA unwinding, fluorescence dequenching;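 also: plate controls were vehicle for no effect and no enzyme for full effect; nearly all actives have a fitted effect of over 35% in size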
TDP1 block: inhibitors of human tyrosyl-DNA phosphodiesterase TDP1 | recombinant TDP1, AlphaScreen DNA substrate cleavage | Potency, µM (highest dose often 130 µM), without a hit: at the top dose activity change, negative = inhibition, hits mostly inhibitors | hit rate 0.28% among 350,000; also: nearly all actives have a fitted effect of over 40% in size
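AlphaScreen read-out: signal falls as enzyme removes the 3' tyrosine-FITC from a 5'-biotinylated DNA oligo (15 nM, 5 min, RT). Enzyme was E. coli-made recombinant Tdp1 at 1 nM, exposed to compound for 15 min beforehand; beads 10 ug/ml, 10 min.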
RECQ1 conf: confirmation of human RECQ1 helicase inhibitors. AID 2708. Potency, µM (doses to about 229 µM), for inactives: at the highest dose activity change, negative = inhibition, usual class: inhibitors. shares compounds with RECQ1 inh-1. hit rate 28% among 610. RECQ1 helicase DNA unwinding, fluorescence; also: nearly all actives have a fitted effect of over 45% in size
ADP FP counter: displaces ADP in a fluorescence polarization counter-screen for RECQ1 hits; shares compounds with RECQ1 inh-1; ADP fluorescence polarization displacement counterscreen; Potency, µM (top dose mostly 228 µM), inactives show at the top dose activity change, negative = inhibition, actives largely listed as inhibitors; hit rate 27% among 530; AID 2711; also: nearly all actives have a fitted effect of over 45% in size
RECQ1 inh-2: RECQ1 helicase inhibition confirmed, round 2; shares compounds with RECQ1 inh-1; hit rate 15% among 1,100; Potency, µM (doses to about 119 µM), inactives show top-dose activity, negative = inhibition, hits mostly inhibitors; recombinant RECQ1 DNA unwinding, red fluorescence; also: nearly all actives have a fitted effect of over 50% in size
* marks the source's active call; other numbers are inactive results; [ ] = remark or other dose. Calls follow the shape of the dose curve; as a rule, active = well fitted curve in the direction sought with a large enough effect; inconclusive = small, poorly fitted or top-dose-only effect, or another doubt; inactive = no such curve, though single readings can be large; an effect the other way counts as inactive or inconclusive. Unless noted, % is scaled to controls: 0 for no effect and ±100 for the full control effect; potency is read from the fitted curve at half-maximal effect.

C/C(=N\NC(=O)c1cc2ccccc2cc1O)c1ccccn1 was read as APEX1 inh -9.2%, FEN1 inhibitor 11.2%, BLM helicase inh 0.1% and TDP1 block -4.2%.
`CCN(c1ccccc1)S(=O)(=O)c1cc(NC(=O)CSc2n[nH]c(=O)[nH]c2=O)ccc1Cl` gave APEX1 inh -6.0%, RECQ1 inh-1 -8.3%, FEN1 inhibitor -17.7%, BLM helicase inh -6.6% and TDP1 block 4.8%.
COC/C=C/c1cc(F)c(S(=O)(=O)N2CCN(S(=O)(=O)c3ccc4c(c3)OCCO4)CC2)cc1F was read as TDP1 block 0.4%.
For CCOc1c(OC(C)=O)ccc(/C=C/c2ccc3cccc(OC(C)=O)c3n2)c1[N+](=O)[O-] the results were APEX1 inh -5.2%, RECQ1 inh-1 31.6µM*, FEN1 inhibitor -17.4%, BLM helicase inh -13.8%, TDP1 block 11.5% and RECQ1 inh-2 -11.5%.
`CC(C)CN(C(=O)COC(=O)c1ccc(-c2ccccc2)cc1)C1CCS(=O)(=O)C1` (configuration not stated) gave APEX1 inh -8.0%, RECQ1 inh-1 -9.1%, FEN1 inhibitor -7.9%, BLM helicase inh -5.2% and TDP1 block -0.5%.
CN(C)c1ccc(/C=C2\CCc3cc(N)ccc32)cc1 was read as FEN1 inhibitor -20.6%.
`C=CCSc1nc(=O)n2ccc(C)cc2n1` gave APEX1 inh -4.9%, RECQ1 inh-1 1.58µM*, FEN1 inhibitor 0.3%, BLM helicase inh -20.8%, TDP1 block -2.5%, RECQ1 conf 4.6%[114 µM], ADP FP counter -5.5%[91.9 µM] and RECQ1 inh-2 -20.7%.
For CCN(CC)c1ccc(/C=N/NC(=S)NCc2ccccc2)cc1 the results were APEX1 inh -0.5%, RECQ1 inh-1 7.08µM*, FEN1 inhibitor 2.2%, BLM helicase inh -8.4%, TDP1 block 9.3%, RECQ1 conf -7.3%[114 µM] and ADP FP counter 6.6%[91.9 µM].
Screening CCOc1ccc(C=C2SC(=O)N(CCN)C2=O)cc1 returned APEX1 inh -6.3%, RECQ1 inh-1 -1.6%, BLM helicase inh 43.6% and TDP1 block 10.8%.
`N#CC1=C(N)n2c(s/c(=C\c3ccco3)c2=O)=C(C#N)C1c1ccco1` (configuration not stated) gave APEX1 inh 7.08µM*, RECQ1 inh-1 8.91µM*, FEN1 inhibitor 44.7µM*, BLM helicase inh -5.7%, TDP1 block inconclusive and RECQ1 inh-2 -30.7%.
For CC(C)(C)CC(C)(C)N=C1Nc2ccc([N+](=O)[O-])cc2N[C@]12C[C@H]1CCCC(=O)N3CC[C@@H](C2)[C@@H]13 the results were FEN1 inhibitor 2.6%.
COc1cc(NC(=O)CSc2nc3ccccc3cc2C)c(C(=O)O)cc1OC was read as APEX1 inh 0.5%, RECQ1 inh-1 -6.1%, FEN1 inhibitor 3.8%, BLM helicase inh -2.0%, TDP1 block 5.5%, RECQ1 conf 12.6% and ADP FP counter inconclusive.
`CC(=O)Nc1ccc(S(=O)(=O)/N=C2/NC(=O)/C(=C\c3ccco3)S2)cc1` gave APEX1 inh inconclusive, RECQ1 inh-1 inconclusive, FEN1 inhibitor -31.2%, BLM helicase inh 0.4%, TDP1 block inconclusive and RECQ1 inh-2 -24.4%.
For CCn1c(SCC(=O)c2ccc(O)c(O)c2)nnc1-c1ccc(C)cc1 the results were APEX1 inh inconclusive, RECQ1 inh-1 10µM*, FEN1 inhibitor -4.8%, BLM helicase inh -4.5%, TDP1 block -3.9%, RECQ1 conf inconclusive, ADP FP counter -14.3%[91.9 µM] and RECQ1 inh-2 inconclusive.
For COc1cccc(C2NC(C(=O)O)CCC2C)c1 (configuration not stated) the results were APEX1 inh -9.7%[12.4 µM], RECQ1 inh-1 inactive[11.5 µM], BLM helicase inh 3.1%[12.4 µM] and TDP1 block 9.0%[21 µM].
For CN(C)c1ccc(/C=C2\SC(=S)N(Nc3ncc(C(F)(F)F)cc3Cl)C2=O)cc1 the results were APEX1 inh -1.5%, RECQ1 inh-1 10µM*, FEN1 inhibitor inconclusive, BLM helicase inh -11.3%, TDP1 block 3.1%, RECQ1 conf 7.94µM* and ADP FP counter 14.0%[91.9 µM].
For O=C(CSc1ccccn1)Nc1ccc2ccccc2c1 the results were APEX1 inh inconclusive, RECQ1 inh-1 -6.3%, BLM helicase inh -6.0% and TDP1 block -3.6%.
NC1=CC(=O)c2cccc3cccc1c23 was read as APEX1 inh -10.7%, RECQ1 inh-1 -0.5%, BLM helicase inh -6.7% and TDP1 block -1.0%.
Screening N[C@@H](Cc1cc(-c2ccc(Cl)cc2Cl)cc(CP(=O)(O)O)c1O)C(=O)O returned APEX1 inh -10.8%, RECQ1 inh-1 inactive, BLM helicase inh 16.4% and TDP1 block 4.0%[56.1 µM].
Screening O=C1C(Cl)=C(N2CCC(C(=O)O)CC2)C(=O)c2ccccc21 returned APEX1 inh inconclusive, RECQ1 inh-1 22.4µM*, FEN1 inhibitor -14.2%, BLM helicase inh -30.0%, TDP1 block -5.5% and RECQ1 inh-2 35.5µM*.
`O=C(CSc1nc2ccccc2[nH]1)N1c2ccccc2Sc2ccccc21` gave APEX1 inh inconclusive, RECQ1 inh-1 inconclusive, FEN1 inhibitor 2.7%, BLM helicase inh -6.9%, TDP1 block 0.0% and RECQ1 inh-2 inconclusive.
`COC/C=C/C1=CC2=CC(=O)C(C)(OC(=O)C3CCCC3)C(=O)C2=CO1` (configuration not stated) gave APEX1 inh inconclusive, RECQ1 inh-1 inconclusive, FEN1 inhibitor 39.8µM*, BLM helicase inh 3.3%, TDP1 block -0.6% and RECQ1 inh-2 inconclusive.
